Experimental findings from PubChem BioAssay (NCI) are described below.

About 83,000 compounds went through this panel and 20% of them were active in at least one assay; those are over-represented in the sample as a whole.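 Results are percent growth after 48 hours of single-concentration exposure. 100 means growth as in untreated cells, lower positive values show inhibition; negative values down to -100 show cell death.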 Values without a mark were called inactive. The source made the active and inactive calls. How the source made its calls: active means growth percent below 10; inactive means the rest.

Some test systems named below: NCI-H23 lung; NCI-H226 lung; NCI-H322M lung; HOP-62 NSCLC; NCI-H460 lung; HOP-92 NSCLC; NCI-H522 lung; A549/ATCC NSCLC; 786-0 renal; COLO 205 colon; DU-145 prostate; K-562 leukemia; MALME-3M melanoma; MDA-MB-231 breast; RXF 393 renal; SF-268 CNS; SF-295 CNS; SF-539 CNS; UACC-257 melanoma; M14 melanoma.
Test in all cases: NCI-60 one-dose screen, 48 h (100 = growth as untreated, 0 = no growth, -100 = all killed)
Holding throughout (conditions): 10 µM unless noted

Turning to `Oc1[nH]c2ccc(Cl)cc2c1N=Nc1nc(N=Nc2c(O)[nH]c3ccc(Cl)cc23)nc(N2CCOCC2)n1`, the growth is 17.2% in the assay on NCI-H23 lung; 57.3% in the assay on NCI-H226 lung; 78.1% with NCI-H322M lung; 37.6% in the assay on HOP-62 NSCLC; 88.2% in the assay on NCI-H460 lung; 26% in the assay on HOP-92 NSCLC. Moreover, the growth is 5.09% (active) with NCI-H522 lung; 101% in the assay with A549/ATCC NSCLC; 73.7% in the assay with 786-0 renal; 48.7% with COLO 205 colon; 88.4% in the assay on DU-145 prostate; 32.9% with K-562 leukemia. In addition, the growth with MALME-3M melanoma is 56.4%; with MDA-MB-231 breast it was 36.3%; with RXF 393 renal, 13.7%; with SF-268 CNS it was 49.1%; with SF-295 CNS it was 45.7%; with SF-539 CNS, 16%. The growth in the assay on UACC-257 melanoma is 82%; with M14 melanoma, 77.5%.

Regarding `CN1CCN(c2ccc(Nc3nc(NCCCNS(=O)(=O)c4ccc(F)cc4)c4sccc4n3)cc2)CC1`, the growth with NCI-H23 lung is 87%; with NCI-H226 lung, 99.4%; in the assay with NCI-H322M lung it was 87.6%; in the assay on HOP-62 NSCLC, 91.5%; with NCI-H460 lung, 72%; with HOP-92 NSCLC, 37.8%. Further, the growth in the assay on NCI-H522 lung is 71%; in the assay with A549/ATCC NSCLC, 77.9%; in the assay with 786-0 renal, 3.97% (active); with COLO 205 colon, 50.5%; with DU-145 prostate it was 72.6%; in the assay on K-562 leukemia, 10.4%. Also, the growth with MALME-3M melanoma is -66.2% (active); with MDA-MB-231 breast, 43.2%; with RXF 393 renal it was 36.5%; in the assay on SF-268 CNS it was 60.3%; in the assay with SF-295 CNS, 32.4%; in the assay on SF-539 CNS, -76% (active). Also, the growth with UACC-257 melanoma was -28.6% (active); in the assay with M14 melanoma it was -21.3% (active).

As to `COc1cccc2c1C=CC1(O2)Oc2cccc(OC)c2C=C1C` (stereo not given), the growth is 34.8% in the assay on NCI-H23 lung; 57.4% with NCI-H226 lung; 46.1% in the assay with NCI-H322M lung; 55.9% in the assay on HOP-62 NSCLC; 7.1% (active) with NCI-H460 lung; -5.13% (active) with HOP-92 NSCLC. Besides, the growth in the assay with NCI-H522 lung was 12.6%; in the assay on A549/ATCC NSCLC, 25.1%; in the assay on 786-0 renal it was 26.9%; with COLO 205 colon it was 16.6%; with DU-145 prostate it was 31.5%; with K-562 leukemia it was 8.28% (active). Moreover, the growth in the assay with MALME-3M melanoma is 60.4%; in the assay with MDA-MB-231 breast, 0.892% (active); in the assay with RXF 393 renal, -18.2% (active); in the assay on SF-268 CNS, 55.3%; in the assay with SF-295 CNS it was 6.46% (active); with SF-539 CNS it was -9.43% (active). Also, the figures for the growth in the assay with UACC-257 melanoma and in the assay on M14 melanoma were 73.9% and 1.02% (active), respectively.

`O=C(COc1ccc(/C=C2\C(=O)Nc3ccc(F)cc32)cc1)Nc1ccccc1`: the growth in the assay with NCI-H23 lung is 95%; in the assay with NCI-H226 lung it was 96.6%; in the assay with NCI-H322M lung, 99.3%; in the assay on HOP-62 NSCLC, 99.5%; with NCI-H460 lung, 96.1%; in the assay on HOP-92 NSCLC it was 116%. Further, the growth with NCI-H522 lung is 93.9%; in the assay with A549/ATCC NSCLC, 96.7%; with 786-0 renal, 105%; in the assay with COLO 205 colon it was 113%; in the assay on DU-145 prostate, 104%; in the assay on K-562 leukemia, 89.6%. Besides, the growth was 102% with MALME-3M melanoma; 104% in the assay on MDA-MB-231 breast; 120% with RXF 393 renal; 95.1% in the assay on SF-268 CNS; 105% in the assay on SF-295 CNS; 93.8% with SF-539 CNS. The growth in the assay on UACC-257 melanoma is 104%; with M14 melanoma, 94.4%.

On to `CCN(CC)CCOc1ccc(C(=C(C)Cc2ccc(OC)cc2)c2ccc(OCCN(CC)CC)cc2)cc1`, for which the growth with NCI-H23 lung is 82.6%; with NCI-H226 lung it was 81.3%; in the assay on NCI-H322M lung, 81.5%; in the assay on HOP-62 NSCLC it was 62.6%; in the assay on NCI-H460 lung it was 38.4%; in the assay with HOP-92 NSCLC, 19.9%. Further, the growth with NCI-H522 lung is 76.8%; with A549/ATCC NSCLC it was 52.6%; with 786-0 renal, 60.5%; in the assay with COLO 205 colon it was -78.2% (active); in the assay with DU-145 prostate, 74.5%; in the assay on K-562 leukemia, -4.16% (active). Moreover, the growth with MALME-3M melanoma was -75.5% (active); in the assay on MDA-MB-231 breast, 55.4%; in the assay on RXF 393 renal, 41.9%; in the assay with SF-268 CNS it was 70%; with SF-295 CNS it was 52.8%; in the assay with SF-539 CNS, -45.9% (active). In addition, the growth in the assay with UACC-257 melanoma was 62.6%; in the assay with M14 melanoma, -53.6% (active).

For `COc1ccc2[nH]cc(-c3nn4cc(-c5ccncc5)nc4s3)c2c1`, the growth is 70.2% in the assay with NCI-H23 lung; 76.5% in the assay on NCI-H226 lung; 78.2% with NCI-H322M lung; 69.9% in the assay with HOP-62 NSCLC; 51.3% with NCI-H460 lung; 28.9% in the assay on HOP-92 NSCLC. Moreover, the growth is 51% in the assay with NCI-H522 lung; 74.6% with A549/ATCC NSCLC; 79.8% with 786-0 renal; 47% in the assay with COLO 205 colon; 88.8% with DU-145 prostate; 28.5% with K-562 leukemia. For the same compound, the growth in the assay on MALME-3M melanoma is 86.3%; with MDA-MB-231 breast, 82.3%; in the assay on RXF 393 renal it was 96%; with SF-268 CNS, 86.9%; in the assay on SF-295 CNS it was 62.8%; in the assay with SF-539 CNS, 88.3%. The growth is 109% with UACC-257 melanoma and 82.8% in the assay with M14 melanoma.

In the case of `COc1ccc(NC2=C(Br)C(=O)C(C)=C(C)C2=O)cc1OC`, the growth was 89.8% in the assay on NCI-H23 lung; 88.2% in the assay with NCI-H226 lung; 106% in the assay on NCI-H322M lung; 104% in the assay on HOP-62 NSCLC; 101% with NCI-H460 lung; -60.8% (active) with HOP-92 NSCLC. The growth with NCI-H522 lung is 89.6%; in the assay on A549/ATCC NSCLC it was 98.7%; with 786-0 renal it was 106%; with COLO 205 colon it was 125%; with DU-145 prostate, 109%; in the assay with K-562 leukemia, -7.89% (active). The growth was 117% in the assay on MALME-3M melanoma; 33.3% in the assay on MDA-MB-231 breast; 104% with RXF 393 renal; 95.3% with SF-268 CNS; 94.4% with SF-295 CNS; 101% in the assay on SF-539 CNS. Moreover, the figures for the growth in the assay on UACC-257 melanoma and in the assay on M14 melanoma were 96% and 104%, respectively.
